In doi:10.1101/2023.07.10.548322:

The sequences below were run against alpha-synuclein (aSyn) WT (human, UniProt P37840 1-140) (assay: RNA Bind-n-Seq). Settings: ssRNA.

| Sequence | binding signal |
| --- | --- |
| AUGGGAGUGGGG | 43.8 enrichment score |
| UGUGGGCGGGAG | 54.6 enrichment score |
| UGGGGUGGGAGU | 46.4 enrichment score |
| UGGGGGAUGGAG | 41.1 enrichment score |
| GUGGAGAGGUGG | 54.6 enrichment score |
| GAGGCGGGAGGG | 43.8 enrichment score |
| GUGGGGGGGGCA | 43.8 enrichment score |
| UAGGUUGGGGGU | 46.4 enrichment score |
| GGGAAGGUUGUG | 43.8 enrichment score |
| UGAUGGGGGUGG | 43.8 enrichment score |
| UGGGAGGGGAGU | 43.8 enrichment score |
| GGGGGAUGUGGU | 46.4 enrichment score |
| GGAGGAGGCGGU | 41.1 enrichment score |
| AGUUGGUGGUGG | 46.4 enrichment score |
| GGAGGAAGGGGA | 41.1 enrichment score |
| GCGGGGGGGCUG | 43.8 enrichment score |
| GAGGUUGGCGGG | 43.8 enrichment score |

| Sequence | binding signal |
| --- | --- |
| CGUGGGAGGGGG | 43.8 enrichment score |
| GAGGGGCUGGCG | 41.1 enrichment score |
| GCGGGGUUAGGG | 49.1 enrichment score |
| AGGGGGGAGCAG | 49.1 enrichment score |
| UGGGGAGUGGGU | 51.8 enrichment score |
| GGUAGGCUGUGG | 49.1 enrichment score |
| AGUGGGGGGGAG | 43.8 enrichment score |
| UGGGGGUGGAUG | 43.8 enrichment score |
| UGGGGGAUGAGG | 46.4 enrichment score |
| AGGGGUUUUGGG | 43.8 enrichment score |
| AAGGGGCGGAGG | 54.6 enrichment score |
| GCGGGCAGGUGG | 43.8 enrichment score |
| UGGGUGGGUGGG | 46.4 enrichment score |
| GAGGAGGGUGGG | 57.4 enrichment score |
| GGGGGGCUGAGG | 43.8 enrichment score |
| AGUGGGGGGGUG | 43.8 enrichment score |
